Here are results for 6 molecules from PubChem BioAssay.

Where “and” joins values, the source holds several entries; their conditions need not be identical. Identical values can stand only once. Calls of active or inactive are those of the source.

Assay [1] has as its system Human papillomavirus type 1a protein E7 (residues 44-93). The experiment in a line: small molecules binding HPV E7 44-93 – biochemical, small-molecule microarray, residues 44-93, 635 nm fluorescence, primary screen (AID 1108).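 Note: E7 fragment applied at 1 µg/mL in TBST for 1 h at 4 C; score combines spot fluorescence with its signal to noise ratio.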 To be noted: fluorescence 635 nm, higher = more signal.
Assay [2] is described as follows: hepatitis C replication reporter changes, two-sided – Huh7 cells, luciferase reporter, HCV replication inhibitor project, primary screen (AID 1109).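 Note: huh7 hepatoma cells harbouring a luciferase neomycin HCV replicon reporter; luciferase luminescence as measure of HCV replicon replication; test concentration not given here.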 To be noted: Huh7 HCV replicon luciferase reporter, 48 h; higher = more signal.
Assay [3] deals with Left-right determination factor 2 (Homo sapiens) (UniProt O00292). Nature of the assay: small molecules binding LEFTY2 protein – biochemical, small-molecule microarray, 635 nm fluorescence scan, primary screen (AID 1110). To be noted: higher = more signal.
Left-right determination factor 2 (Homo sapiens), sequence (O00292 whole entry, looked up): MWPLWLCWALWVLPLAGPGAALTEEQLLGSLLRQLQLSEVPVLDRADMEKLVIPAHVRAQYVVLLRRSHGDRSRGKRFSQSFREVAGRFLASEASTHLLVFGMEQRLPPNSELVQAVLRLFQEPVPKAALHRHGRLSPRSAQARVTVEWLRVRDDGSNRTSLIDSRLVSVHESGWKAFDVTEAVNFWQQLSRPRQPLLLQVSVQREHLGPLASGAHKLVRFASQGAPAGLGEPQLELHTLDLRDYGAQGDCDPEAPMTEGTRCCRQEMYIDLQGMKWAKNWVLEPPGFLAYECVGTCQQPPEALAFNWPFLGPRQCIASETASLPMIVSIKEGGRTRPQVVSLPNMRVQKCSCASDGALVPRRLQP
The target of assay [4] is Calmodulin-1 (Homo sapiens) (UniProt P0DP23). Nature of the assay: small molecules binding calmodulin-1 with EGTA – biochemical, small-molecule microarray, Cy5-labelled CALM1, profiling panel (AID 1111).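 Note: labelled calmodulin applied in Tris saline Tween buffer holding calcium plus EGTA and DTT.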 To be noted: Cy5-CALM1 binding fluorescence, higher = more signal.
For assay [5] the target is unchanged. The experiment in a line: small molecules binding Ca-loaded calmodulin-1 – biochemical, small-molecule microarray, Cy5-labelled CALM1, plus calcium, artefact control for SMM control-protein annotation, profiling panel (AID 1112).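 Note: score merges spot fluorescence with signal to noise from triplicate slides.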 To be noted: Cy5-CALM1 binding fluorescence, higher = more signal.
A short description of assay [6]: probe aWnt5a binding to arrayed compounds – biochemical, biotinylated probe, 635/667 nm fluorescence, primary screen (AID 1113).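 Note: score merges 667 nm fluorescence intensity with signal-to-noise per printed feature.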 To be noted: small-molecule microarray, higher = more signal.
Assay [7] in a line: probe aShh binding to arrayed compounds – biochemical, biotinylated probe, 635/667 nm fluorescence, primary screen (AID 1114).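 Note: probe is biotin-labelled aShh protein from a stem cell growth factor screen; measures binding of labelled protein to compounds printed on the slide; score merges feature fluorescence at 667 nm with signal-to-noise.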 To be noted: small-molecule microarray, higher = more signal.
Assay [8] in a line: probe aNog binding to arrayed compounds – biochemical, biotinylated probe, 635/667 nm fluorescence, primary screen (AID 1115).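 Note: probe is biotinylated aNog protein used at 0.15 µg/mL for 1 h at 4 C; z-score combines 667 nm fluorescence of each spot with its signal to noise.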 To be noted: small-molecule microarray, higher = more signal.
In assay [9] the target is Torsin-1A-interacting protein 1 (Homo sapiens) (UniProt Q5JTV8). The experiment in a line: compound microarray binding of lysate hLAP1 – cell lysate, small-molecule microarray, COS7 lysate, 635/667 nm fluorescence, primary screen (AID 1116). To be noted: 635 nm fluorescence, higher = more signal.
Torsin-1A-interacting protein 1 (Homo sapiens), sequence (Q5JTV8 whole entry, looked up): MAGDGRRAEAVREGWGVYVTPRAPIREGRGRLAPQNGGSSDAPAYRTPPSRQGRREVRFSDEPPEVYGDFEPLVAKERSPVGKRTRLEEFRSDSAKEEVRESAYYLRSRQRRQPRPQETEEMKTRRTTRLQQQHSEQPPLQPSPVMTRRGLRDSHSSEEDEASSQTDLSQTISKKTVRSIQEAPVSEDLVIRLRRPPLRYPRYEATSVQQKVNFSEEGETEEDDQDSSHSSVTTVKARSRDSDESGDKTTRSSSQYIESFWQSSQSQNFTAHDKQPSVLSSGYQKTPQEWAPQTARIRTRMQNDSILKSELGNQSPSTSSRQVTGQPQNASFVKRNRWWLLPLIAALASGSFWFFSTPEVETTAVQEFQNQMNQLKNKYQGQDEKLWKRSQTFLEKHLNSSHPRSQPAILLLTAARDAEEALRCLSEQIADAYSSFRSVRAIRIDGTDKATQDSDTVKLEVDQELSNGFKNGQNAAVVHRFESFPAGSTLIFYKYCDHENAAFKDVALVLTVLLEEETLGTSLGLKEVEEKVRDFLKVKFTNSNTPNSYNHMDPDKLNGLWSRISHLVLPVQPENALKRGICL
The target in assay [10] is Alpha-bungarotoxin (Bungarus multicinctus) (UniProt P60615). Nature of the assay: compounds binding labelled alpha-BTX control protein – biochemical, small-molecule microarray, Alexa647 label, 635/667 nm fluorescence, artefact control for SMM control protein annotation, profiling panel (AID 1117). To be noted: alpha-BTX-A647 binding fluorescence, higher = more signal.
Alpha-bungarotoxin (Bungarus multicinctus), sequence (P60615 whole entry, looked up): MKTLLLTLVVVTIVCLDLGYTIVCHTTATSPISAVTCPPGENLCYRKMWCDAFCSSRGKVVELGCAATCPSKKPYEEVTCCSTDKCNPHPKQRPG
Assay [11] has as its target Albumin (Bos taurus) (UniProt P02769). Nature of the assay: compounds binding labelled BSA control protein – biochemical, small-molecule microarray, Alexa647 label, 635/667 nm fluorescence, artefact control for SMM control protein annotation, profiling panel (AID 1118).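 Note: score merges 667 nm emission intensity and signal-to-noise per printed compound spot.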 To be noted: BSA-A647 binding, fluorescence 635 nm, higher = more signal.
The nature of assay [12]: probe aXIP binding to arrayed compounds – biochemical, NeuroSMM set, 635/667 nm fluorescence, primary screen (AID 1119).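 Note: probe is the protein aXip251-270 applied at 1 µg/mL to compound-printed slides; binding of probe to printed compounds measured as 667 nm fluorescence plus signal to noise.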 To be noted: small-molecule microarray, higher = more signal, called active from +8 up or from −8 down.
The nature of assay [13]: probe aNOTCH3 binding on compound microarray – biochemical, small-molecule microarray, 635/667 nm fluorescence, primary screen (AID 1120).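 Note: probe is a biotin-tagged antibody raised against NOTCH3 rather than NOTCH3 protein; score merges spot fluorescence near 667 nm with spot signal to noise.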 To be noted: higher = more signal.
Assay [14] is described as follows: probe aNOTCH2 binding on compound microarray – biochemical, small-molecule microarray, 635/667 nm fluorescence, primary screen (AID 1121).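 Note: score merges feature fluorescence read at 667 nm with its signal to noise.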 To be noted: higher = more signal.
The target in assay [15] is Carbonic anhydrase 2 (Homo sapiens) (UniProt P00918). Nature of the assay: compounds binding carbonic anhydrase 2 – biochemical, small-molecule microarray, Alexa647-labelled CAII, profiling panel (AID 1122). To be noted: CAII-A647 binding fluorescence, higher = more signal.
Assay [16] can be described thus: COS7 lysate on small-molecule microarray, probe aHis, 635 nm (AID 1123).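 Note: z-score combines 667nm fluorescence intensity with signal-to-noise per printed compound spot.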 To be noted: COS7 cell lysate, fluorescence, higher = more signal.
Assay [17] can be described thus: probe aLAP1 signal on lysate-treated microarray – cell lysate, small-molecule microarray, COS7 lysate, primary screen (AID 1124).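 Note: lysate comes from COS7 cells expressing LAP1 and is applied at 0.3 µg/mL; score merges spot fluorescence near 667 nm with signal-to-noise over triplicate slides.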 To be noted: probe aLAP1, fluorescence, higher = more signal.
For assay [18], the system named is Sam68 (KHDRBS1). Nature of the assay: compounds binding KHDRBS1 protein – biochemical, small-molecule microarray, 635 nm fluorescence, primary screen (AID 1125).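 Note: score merges 667 nm channel intensity with signal to noise over triplicate slides.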 To be noted: higher = more signal.
Assay [19] concerns Chordin-like protein 2 (CHRDL2). The experiment in a line: compounds binding chordin-like 2 – biochemical, small-molecule microarray, 635 nm fluorescence, primary screen (AID 1126).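 Note: printed compound slides probed with Chrdl2 protein at 4 µg/mL for 1 h at 4 C; score merges 667 nm emission intensity with signal to noise over three replicate slides.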 To be noted: fluorescence 635 nm, higher = more signal.
Assay [20] deals with Concanavalin-A (Canavalia ensiformis) (UniProt P02866). The experiment in a line: compounds binding concanavalin A lectin – biochemical, small-molecule microarray, Alexa647 label, 635 nm, artefact control for SMM control protein annotation, primary screen (AID 1127).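 Note: z combines 667 nm emission intensity with signal-to-noise across three replicate slides.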 To be noted: ConA-A647 binding fluorescence, higher = more signal.
Concanavalin-A (Canavalia ensiformis), sequence (P02866 whole entry, looked up): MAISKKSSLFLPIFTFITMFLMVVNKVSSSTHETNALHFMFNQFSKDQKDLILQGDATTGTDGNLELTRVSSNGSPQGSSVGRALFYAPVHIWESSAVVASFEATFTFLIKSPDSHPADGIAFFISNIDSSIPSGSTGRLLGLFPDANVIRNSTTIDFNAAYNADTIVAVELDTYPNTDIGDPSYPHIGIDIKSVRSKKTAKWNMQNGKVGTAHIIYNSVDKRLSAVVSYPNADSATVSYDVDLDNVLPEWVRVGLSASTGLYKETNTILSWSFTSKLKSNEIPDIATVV

Albumin (Bos taurus), sequence (P02769 whole entry, looked up): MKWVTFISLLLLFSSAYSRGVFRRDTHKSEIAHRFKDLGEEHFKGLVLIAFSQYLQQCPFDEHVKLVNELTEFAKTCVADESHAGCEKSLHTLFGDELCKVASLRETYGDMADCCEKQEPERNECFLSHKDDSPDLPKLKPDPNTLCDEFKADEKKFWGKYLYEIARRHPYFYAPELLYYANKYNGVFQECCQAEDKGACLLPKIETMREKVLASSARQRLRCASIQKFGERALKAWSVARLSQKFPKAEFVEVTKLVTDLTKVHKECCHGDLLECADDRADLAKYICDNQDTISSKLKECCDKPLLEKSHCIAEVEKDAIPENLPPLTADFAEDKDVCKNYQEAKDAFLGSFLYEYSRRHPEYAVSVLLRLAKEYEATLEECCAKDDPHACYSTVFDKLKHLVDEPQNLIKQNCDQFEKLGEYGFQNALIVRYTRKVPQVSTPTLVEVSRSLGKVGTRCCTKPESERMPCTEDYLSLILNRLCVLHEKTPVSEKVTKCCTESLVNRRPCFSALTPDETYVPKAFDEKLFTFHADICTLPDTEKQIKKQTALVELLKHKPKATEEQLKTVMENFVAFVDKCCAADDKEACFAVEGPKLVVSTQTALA

Consider `C=C[C@H](C)[C@@H](O)c1ccc(OCCO)cc1`, for which the composite z-score in [1] is -1.92 and -0.467; in assay [3], -1.11 and -1.45; in assay [4] it was -0.827 and -0.366; in assay [5], 0.717 and 0.1; in [6] it was -0.261 and -0.252; in assay [7], -0.289 and 0.0639. The composite z-score in [8] was -0.194 and -0.381; in assay [9], -0.998 and 0.225; in assay [10], -1.12 and -0.0745; in [11], 0.746 and -0.0233; in assay [13], -0.494 and -0.481; in [14], -0.238 and -0.14. Also, the composite z-score in assay [15] was 0.743 and 0.6; in [16], -0.135 and -0.25; in assay [17], -1.16 and -0.0942; in [18], -1.42 and -0.873; in assay [19] it was -1.32 and -0.668; in assay [20], -1.1 and -0.494. Moreover, in assay [2], the z-score is 0.15 and 0.616. For the same molecule, the composite Z-score in assay [12] is -0.288 (inactive) and -0.162 (inactive).
With `C=CCN(CCCC)C(=O)C1N(CCCCCCO)C(=O)C2C(C(=O)O)C3C=CC21O3` (stereo not given), the composite z-score in [1] is -0.498 and -0.27; in assay [3], -3.06 and -3.09; in [4], -0.494 and -0.605; in assay [5] it was 0.169 and 0.392; in assay [6], -0.184 and -0.226; in assay [7], 0.0048 and -0.138. The composite z-score in [8] was -0.349 and -0.318; in assay [9], -0.423 and 0.349; in assay [10], -1.1 and -1.81; in assay [11] it was -1.52 and -1.4; in assay [13] it was -0.555 and -0.323; in assay [14], -0.222 and -0.185. Moreover, the composite z-score was 0.913 and 0.938 in [15]; -0.809 and 0.159 in assay [16]; 0.861 and 0.0304 in [17]; -0.243 and -0.577 in [18]; -1.56 and -3.19 in assay [19]; -2.11 and -0.791 in assay [20]. The z-score in [2] was 0.227 and -0.883. Besides, the composite Z-score in [12] was 0.0063 (inactive) and 0.131 (inactive).
Regarding `C=CCN(C(=O)C1N(c2c(Cl)cccc2CO)C(=O)C2C(C(=O)O)C3C=CC21O3)C(C)(C)C` (stereo not given), the composite z-score is -0.375 and -1.73 in assay [1]; -2.64 and -2.81 in assay [3]; -0.68 and -0.347 in [4]; -0.0519 and 0.673 in assay [5]; -0.334 and -0.28 in assay [6]; -0.544 and -0.123 in assay [7]. In addition, the composite z-score in assay [8] was 0.793 and -0.124; in [9] it was -0.879 and -1.71; in [10], -1.09 and -1.44; in assay [11], 0.393 and -0.872; in [13], -0.479 and -0.47; in [14], -0.253 and -0.185. The composite z-score in assay [15] is 0.791 and -0.713; in assay [16], -0.556 and -0.856; in assay [17], -0.0145 and -0.779; in assay [18], -1.2 and -2.06; in assay [19], -2.06 and -2.92; in [20], -1.09 and -0.331. The z-score in assay [2] was -0.892 and -0.519. The composite Z-score in [12] was 0.0388 (inactive) and -0.166 (inactive).
For the molecule `CO[C@H]1COC(=O)[C@H](C)NC(=O)CC=C[C@@H](C)[C@H](OC)COC(=O)CC=C[C@@H]1C`, the composite z-score in assay [1] is -1.05; in assay [3], 0.955; in [4], -0.884; in [5], -0.822; in assay [6] it was -0.0944; in assay [7], -0.0337. Also, the composite z-score in [8] was -0.198; in assay [9], 0.169; in assay [10] it was -0.0006; in assay [11] it was -0.956; in assay [13] it was -0.0716; in [14] it was -0.161. Also, the composite z-score is -0.719 in [15]; -0.705 in [16]; -0.796 in assay [17]; -0.25 in assay [18]; 1.49 in assay [19]; -1.85 in [20]. Further, the z-score in assay [2] is -0.885. Also, the composite Z-score in [12] is 0.536 (inactive).
For `CC(CO)N1C(=O)[C@@H]2C3C(=O)OCCC=C[C@H]3OC23C=CCN(Cn2nnc4ccccc42)C(=O)[C@@H]13` (stereo not given in full), the composite z-score in assay [1] was -0.394 and 0.27; in [3], -0.985 and -0.403; in assay [4], -0.184 and -0.298; in [5], 0.73 and -0.573; in [6] it was -0.25 and 0.0431; in [7], -0.474 and 0.0062. Further, the composite z-score in [8] is -0.0103 and -0.142; in assay [9], -0.393 and 0.0141; in assay [10], -0.652 and -0.332; in [11], -0.169 and 0.923; in assay [13] it was -0.374 and -0.15; in assay [14], -0.14 and -0.0191. Besides, the composite z-score in assay [15] is 0.939 and 0.856; in assay [16], 0.342 and -0.478; in assay [17], 0.102 and 0.397; in [18] it was -0.821 and -0.291; in assay [19] it was -2.19 and 0.0479; in assay [20], -0.221 and -0.0699. Further, the z-score in assay [2] was -1.03 and 0.0704. Moreover, the composite Z-score in assay [12] was 0.318 (inactive) and 0.418 (inactive).
For the molecule `C=CCN(Cc1ccccc1)C(=O)C(c1cccs1)N(C(=O)/C=C\C(=O)O)c1c(Cl)cccc1CO` (stereo not given), the composite z-score in [1] is -1.63 and -2.43; in [3], -0.682 and -3.86; in assay [4] it was -0.374 and -0.222; in [5], 0.58 and 0.911; in [6], -0.12 and -0.298; in [7], -0.212 and -0.366. In addition, the composite z-score in [8] was -0.153 and 0.103; in [9], -1.51 and -0.936; in [10], -0.974 and -2.03; in assay [11], -0.248 and -1.84; in [13] it was -0.437 and -0.491; in assay [14], -0.155 and -0.0772. Moreover, the composite z-score is -0.393 and -0.843 in [15]; -0.665 and -0.537 in assay [16]; -0.657 and -0.277 in assay [17]; -0.84 and -2.12 in assay [18]; -1.64 and -2.62 in assay [19]; -1.52 and -1.86 in assay [20]. Also, the z-score in [2] is -0.68 and -0.803. In addition, the composite Z-score in assay [12] is 0.0723 (inactive) and -1.07 (inactive).
